Columns and labels:
Test in all cases: growth AUC relative to DMSO control (median of replicates) (fraction); higher = more growth (less inhibition), active = hit call of the paper
Conditions in all cases: 20 µM; 24 h;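 active = AUC reduced over 20% with Padj below 0.05 in at least 2 of 3 replicates; inactive = otherwise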
Akkermansia muciniphila = system: Akkermansia muciniphila
Procedure, shortened: (§1)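 Area under the growth curve was normalised to the plate median of solvent-only wells, except on the industrial chemical plate, where row and column medians were used. Curves came from gut bacterial monocultures grown anaerobically at 37 °C in mGAM with 20 µM compound (1% DMSO), starting at OD600 0.05 and read at OD600 every hour for 24 h. The minimum OD of each curve was set to 0, and values are medians of three biological replicates grown on separate days.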

Bacteroides caccae = system: Bacteroides caccae
Procedure, shortened: as §1

Bacteroides clarus = system: Bacteroides clarus
Procedure, shortened: as §1

Bacteroides dorei = system: Bacteroides dorei
Procedure, shortened: as §1

Bacteroides stercoris = system: Bacteroides stercoris
Procedure, shortened: as §1

[1] = system: Bacteroides thetaiotaomicron
Procedure, shortened: as §1

Bacteroides uniformis = system: Bacteroides uniformis
Procedure, shortened: as §1

[2] = system: Bifidobacterium longum subsp. longum
Procedure, shortened: as §1

Clostridium difficile = system: Clostridium difficile
Procedure, shortened: as §1

Collinsella aerofaciens = system: Collinsella aerofaciens
Procedure, shortened: as §1

Coprococcus comes = system: Coprococcus comes
Procedure, shortened: as §1

Escherichia coli ED1a = system: Escherichia coli ED1a
Procedure, shortened: as §1

Escherichia coli IAI1 = system: Escherichia coli IAI1
Procedure, shortened: as §1

Eubacterium rectale = system: Eubacterium rectale
Procedure, shortened: as §1

[3] = system: Fusobacterium nucleatum subsp. animalis
Procedure, shortened: as §1

Lactobacillus gasseri = system: Lactobacillus gasseri
Procedure, shortened: as §1

Lactobacillus paracasei = system: Lactobacillus paracasei
Procedure, shortened: as §1

Odoribacter splanchnicus = system: Odoribacter splanchnicus
Procedure, shortened: as §1

[4] = system: Parabacteroides distasonis
Procedure, shortened: as §1

Parabacteroides merdae = system: Parabacteroides merdae
Procedure, shortened: as §1

Measured: growth AUC

COC(=O)c1ccccc1S(=O)(=O)NC(=O)n1nc(OCC(C)O)n(C)c1=O (stereo not given)
inactive: Akkermansia muciniphila 0.933 | Bacteroides caccae 1 | Bacteroides clarus 0.962 | Bacteroides dorei 0.992 | Bacteroides stercoris 0.982 | [1] 0.994 | Bacteroides uniformis 1.03 | [2] 0.956 | Clostridium difficile 0.951 | Collinsella aerofaciens 1.02 | Coprococcus comes 0.991 | Escherichia coli ED1a 0.99 | Escherichia coli IAI1 0.991 | Eubacterium rectale 1.08 | [3] 1.02 | Lactobacillus gasseri 1.01 | Lactobacillus paracasei 1.03 | Odoribacter splanchnicus 0.943 | [4] 1.03 | Parabacteroides merdae 0.996

CNC(=O)Sc1ccc(OS(C)(=O)=O)cc1
inactive: Akkermansia muciniphila 0.955 | Bacteroides caccae 1.02 | Bacteroides clarus 0.858 | Bacteroides dorei 0.925 | Bacteroides stercoris 0.77 | [1] 0.848 | Bacteroides uniformis 0.953 | [2] 0.847 | Clostridium difficile 0.96 | Collinsella aerofaciens 1.01 | Coprococcus comes 1.02 | Escherichia coli ED1a 1.01 | Escherichia coli IAI1 1.02 | Eubacterium rectale 1.54 | [3] 1.09 | Lactobacillus gasseri 0.933 | Lactobacillus paracasei 0.953 | Odoribacter splanchnicus 0.864 | [4] 0.817 | Parabacteroides merdae 0.938

CCNC(=O)[C@@H](C)OC(=O)Nc1ccccc1
inactive: Akkermansia muciniphila 0.912 | Bacteroides caccae 0.991 | Bacteroides clarus 1.02 | Bacteroides dorei 0.992 | Bacteroides stercoris 1.06 | [1] 1.01 | Bacteroides uniformis 0.969 | [2] 0.976 | Clostridium difficile 1.03 | Collinsella aerofaciens 1.1 | Coprococcus comes 1.04 | Escherichia coli ED1a 1.01 | Escherichia coli IAI1 1.01 | Eubacterium rectale 1.01 | [3] 1.05 | Lactobacillus gasseri 1.18 | Lactobacillus paracasei 0.941 | Odoribacter splanchnicus 0.955 | [4] 1.08 | Parabacteroides merdae 1.04

CC[N+](CC)(CC(=O)Nc1c(C)cccc1C)Cc1ccccc1.O=C([O-])c1ccccc1
inactive: Akkermansia muciniphila 1.24 | Bacteroides caccae 0.992 | Bacteroides clarus 1.05 | Bacteroides dorei 1.04 | Bacteroides stercoris 1.11 | [1] 0.999 | Bacteroides uniformis 0.993 | [2] 0.98 | Clostridium difficile 1.04 | Collinsella aerofaciens 1 | Coprococcus comes 1.04 | Escherichia coli ED1a 1.01 | Escherichia coli IAI1 1.04 | Eubacterium rectale 1.14 | [3] 1.02 | Lactobacillus gasseri 0.967 | Lactobacillus paracasei 1.05 | Odoribacter splanchnicus 0.995 | [4] 1.06 | Parabacteroides merdae 1.05

CNC(=O)Nc1nc2ccccc2s1
inactive: Akkermansia muciniphila 0.957 | Bacteroides caccae 0.953 | Bacteroides clarus 0.999 | Bacteroides dorei 0.959 | Bacteroides stercoris 1.1 | [1] 1.01 | Bacteroides uniformis 0.966 | [2] 0.955 | Clostridium difficile 0.969 | Collinsella aerofaciens 0.942 | Coprococcus comes 1.01 | Escherichia coli ED1a 0.999 | Escherichia coli IAI1 0.984 | Eubacterium rectale 1.03 | [3] 1 | Lactobacillus gasseri 0.944 | Lactobacillus paracasei 0.953 | Odoribacter splanchnicus 1.05 | [4] 0.984 | Parabacteroides merdae 1.03

Cc1c(C(=O)c2c[nH]n(C)c2=O)ccc(S(C)(=O)=O)c1C1=NOCC1
inactive: Akkermansia muciniphila 0.937 | Bacteroides caccae 1.03 | Bacteroides clarus 0.983 | Bacteroides dorei 0.989 | Bacteroides stercoris 0.895 | [1] 1 | Bacteroides uniformis 1.01 | [2] 1.13 | Clostridium difficile 1 | Collinsella aerofaciens 0.976 | Coprococcus comes 1.02 | Escherichia coli ED1a 0.984 | Escherichia coli IAI1 0.981 | Eubacterium rectale 0.99 | [3] 0.972 | Lactobacillus gasseri 0.999 | Lactobacillus paracasei 0.954 | Odoribacter splanchnicus 1.04 | [4] 1.04 | Parabacteroides merdae 1

COC(=O)[C@@H](C)Oc1ccc(Oc2ncc(C(F)(F)F)cc2Cl)cc1
inactive: Akkermansia muciniphila 1.04 | Bacteroides caccae 0.831 | Bacteroides clarus 1.01 | Bacteroides dorei 0.984 | Bacteroides stercoris 1.16 | [1] 0.963 | Bacteroides uniformis 0.907 | [2] 0.976 | Clostridium difficile 1.05 | Collinsella aerofaciens 0.981 | Coprococcus comes 1.02 | Escherichia coli ED1a 1.02 | Escherichia coli IAI1 1.01 | Eubacterium rectale 1.05 | [3] 1.06 | Lactobacillus gasseri 0.889 | Lactobacillus paracasei 1.04 | Odoribacter splanchnicus 0.946 | [4] 0.913 | Parabacteroides merdae 1.01

NC1=C(Cl)C(=O)c2ccccc2C1=O
inactive: Akkermansia muciniphila 0.886 | Bacteroides caccae 1.12 | Bacteroides dorei 0.965 | Bacteroides stercoris 0.83 | [1] 0.906 | Bacteroides uniformis 0.88 | [2] 0.887 | Clostridium difficile 0.938 | Collinsella aerofaciens 1.01 | Coprococcus comes 1 | Escherichia coli ED1a 0.896 | Escherichia coli IAI1 0.804 | Eubacterium rectale 1.19 | [3] 1.25 | Lactobacillus gasseri 0.863 | Lactobacillus paracasei 0.995 | Odoribacter splanchnicus 0.876 | Parabacteroides merdae 0.88
active: Bacteroides clarus 0.716 | [4] 0.528

CCCCC(CC)COC(=O)COc1cc(Cl)c(Cl)cc1Cl (stereo not given)
inactive: Akkermansia muciniphila 0.936 | Bacteroides caccae 0.97 | Bacteroides clarus 0.93 | Bacteroides dorei 0.984 | Bacteroides stercoris 1.03 | [1] 0.987 | Bacteroides uniformis 0.993 | [2] 0.807 | Clostridium difficile 0.999 | Collinsella aerofaciens 0.948 | Coprococcus comes 0.976 | Escherichia coli ED1a 0.99 | Escherichia coli IAI1 1.03 | Eubacterium rectale 0.903 | [3] 0.9 | Lactobacillus gasseri 1.06 | Lactobacillus paracasei 1.05 | Odoribacter splanchnicus 0.998 | [4] 0.965 | Parabacteroides merdae 0.937

CCOC(=O)Cc1[nH]nc2ccc(Cl)cc12
inactive: Akkermansia muciniphila 0.921 | Bacteroides caccae 1.01 | Bacteroides clarus 1.01 | Bacteroides dorei 0.996 | Bacteroides stercoris 1.15 | [1] 1.01 | Bacteroides uniformis 1.01 | [2] 0.989 | Clostridium difficile 1 | Collinsella aerofaciens 0.969 | Coprococcus comes 0.976 | Escherichia coli ED1a 1.02 | Escherichia coli IAI1 1 | Eubacterium rectale 1.03 | [3] 1.08 | Lactobacillus gasseri 1.02 | Lactobacillus paracasei 0.917 | Odoribacter splanchnicus 1.08 | [4] 0.983 | Parabacteroides merdae 1.03

O=C(O)c1cccc2nnsc12
inactive: Akkermansia muciniphila 0.935 | Bacteroides caccae 0.996 | Bacteroides clarus 0.998 | Bacteroides dorei 0.964 | Bacteroides stercoris 0.963 | [1] 1.01 | Bacteroides uniformis 1.01 | [2] 1.03 | Clostridium difficile 0.99 | Collinsella aerofaciens 0.977 | Coprococcus comes 0.996 | Escherichia coli ED1a 0.989 | Escherichia coli IAI1 0.991 | Eubacterium rectale 1.01 | [3] 0.982 | Lactobacillus gasseri 0.936 | Lactobacillus paracasei 0.909 | Odoribacter splanchnicus 1.03 | [4] 0.999 | Parabacteroides merdae 0.998

FC(F)(F)C(=NOCC1OCCO1)c1ccc(Cl)cc1
inactive: Akkermansia muciniphila 1.16 | Bacteroides caccae 0.948 | Bacteroides clarus 1.05 | Bacteroides dorei 0.969 | Bacteroides stercoris 1.34 | [1] 0.991 | Bacteroides uniformis 0.941 | [2] 0.988 | Clostridium difficile 0.904 | Collinsella aerofaciens 0.976 | Coprococcus comes 1.02 | Escherichia coli ED1a 1.01 | Escherichia coli IAI1 1.04 | Eubacterium rectale 1.06 | [3] 1.08 | Lactobacillus gasseri 1.01 | Lactobacillus paracasei 1.07 | Odoribacter splanchnicus 1.04 | [4] 1 | Parabacteroides merdae 1.03

CN(C)C(=O)Nc1ccc(Oc2ccc(Cl)cc2)cc1
inactive: Akkermansia muciniphila 0.943 | Bacteroides caccae 0.863 | Bacteroides clarus 0.948 | Bacteroides dorei 0.871 | Bacteroides stercoris 0.819 | [1] 0.92 | Bacteroides uniformis 1.02 | [2] 0.991 | Clostridium difficile 0.96 | Collinsella aerofaciens 0.924 | Coprococcus comes 0.938 | Escherichia coli ED1a 0.95 | Escherichia coli IAI1 0.938 | Eubacterium rectale 1.24 | [3] 0.849 | Lactobacillus gasseri 0.926 | Lactobacillus paracasei 1.08 | Odoribacter splanchnicus 1.1 | [4] 0.937 | Parabacteroides merdae 0.918

O=C1NCCN1
inactive: Akkermansia muciniphila 1.15 | Bacteroides caccae 1.02 | Bacteroides clarus 1.02 | Bacteroides dorei 1.06 | Bacteroides stercoris 1.18 | [1] 1.02 | Bacteroides uniformis 0.978 | [2] 1.04 | Clostridium difficile 0.993 | Collinsella aerofaciens 1.02 | Coprococcus comes 1.04 | Escherichia coli ED1a 1.05 | Escherichia coli IAI1 1.06 | Eubacterium rectale 1.01 | [3] 1.03 | Lactobacillus gasseri 0.984 | Lactobacillus paracasei 0.904 | Odoribacter splanchnicus 1.04 | [4] 1.02 | Parabacteroides merdae 1.04

CCOC(=O)c1ccc(O)cc1
inactive: Akkermansia muciniphila 1.17 | Bacteroides caccae 0.967 | Bacteroides clarus 1.01 | Bacteroides dorei 0.842 | Bacteroides stercoris 0.993 | [1] 0.991 | Bacteroides uniformis 1 | [2] 1.02 | Clostridium difficile 1.01 | Collinsella aerofaciens 1 | Coprococcus comes 1 | Escherichia coli ED1a 0.974 | Escherichia coli IAI1 0.969 | Eubacterium rectale 1.07 | [3] 1.05 | Lactobacillus gasseri 0.822 | Lactobacillus paracasei 0.978 | Odoribacter splanchnicus 0.988 | [4] 0.893 | Parabacteroides merdae 0.976

CCCCC(CC)CN1C(=O)C2C(C1=O)[C@H]1C=C[C@@H]2C1 (mixture of isomers)
inactive: Akkermansia muciniphila 1.11 | Bacteroides caccae 1 | Bacteroides clarus 1.03 | Bacteroides dorei 0.974 | Bacteroides stercoris 1.06 | [1] 0.985 | Bacteroides uniformis 0.972 | [2] 1.05 | Clostridium difficile 1.03 | Collinsella aerofaciens 1.12 | Coprococcus comes 1.03 | Escherichia coli ED1a 1.01 | Escherichia coli IAI1 1.03 | Eubacterium rectale 0.93 | [3] 1.01 | Lactobacillus gasseri 1.06 | Lactobacillus paracasei 1.04 | Odoribacter splanchnicus 1.03 | Parabacteroides merdae 0.977
active: [4] 0.79

Source: the supplement of paper PMC12669032
